Bioassay records (PubChem)
In the library only some 3.1% were active in any assay of this set; here they are far more common.
p53null 32C tox = kills p53 null cells at the permissive temperature | H1299-neo p53 null cells, ATP luminescence, 24 h, 32C | Potency, µM (highest dose often 46.1 µM), actives largely listed as cytotoxic | 0.62% of 55,000 active | AID 903; note: nearly all actives have a fitted effect of over 55% in size
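Overnight 37C seeding (600 cells/well) of H1299-neo preceded a 24 hr, 32C exposure to compounds up to 46 uM. ATP levels, read by luminescence after 20 min at RT, indicated surviving cells.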
S16 viability = toxic to S16 Pmp22-F2sN Schwann cells. Potency, µM (highest dose often 57.5 µM), hits mostly cytotoxic. AID 1508642. 0.48% of 43,000 active. S16 Pmp22-F2sN Schwann cells viability, CellTiter-Glo, 24 h; note: nearly all actives have a fitted effect of over 65% in size
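Used to flag compounds lowering reporter output through toxicity, this quantitative HTS measures ATP-based CellTiter-Glo luminescence in S16 Pmp22-F2sN Schwann cells after 24 h compound exposure at 37C.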
OvCa metastasis = blocks SKOV3ip1 adhesion and invasion in omental model. 0.1% of 46,000 active. Potency, µM (highest dose often 45.8 µM), actives largely listed as inhibitors. SKOV3ip1-GFP adhesion/invasion on 3D omental model, fluorescence. AID 1963576; note: nearly all actives have a fitted effect of over 65% in size
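Adhesion/invasion was scored as fixed GFP-labeled SKOV3ip1 cell counts (488/509 nm), normalized to DMSO and tomatine controls. Cancer cells in serum-free medium, with four compound doses (0.36-46 umol/L), sat 2 hr at RT then 16 hr at 37 C on a 48 hr fibroblast/mesothelial/ECM culture.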
PMP22 txn = PMP22 gene transcription modulation | S16 Pmp22-F2sN Schwann cells (luciferase reporters placed in the Pmp22 gene), FLuc/NLuc coincidence luminescence, 24 h | Potency, µM (highest dose often 57.5 µM), usual class: inhibitors | 2% of 43,000 active | AID 1508649; active = clear falling dose curves in both reporters; inconclusive = both reporters move, but less clearly or upward; inactive = either reporter flat; the % is the NLuc reporter signal
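S16(c9) Schwann cells with FLuc/NLuc coincidence reporter in the Pmp22 3' UTR; compounds pin-transferred, 24 h at 37C. Dual-luciferase read: FLuc first, then NLuc after Stop&Glo, each 10 min at room temperature.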
pS6 MEF inh = inhibitors of mTORC1 signaling in Tsc2-/- p53-/- MEF cells; AID 493208; 0.78% of 44,000 active; Potency, µM (titrated, usually from 38.3 µM), usual class: inhibitors; Tsc2-/- p53-/- MEF, phospho-rpS6 immunofluorescence/PI, 24 h; note: nearly all actives have a fitted effect of over 50% in size
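Immunofluorescence of rpS6 phosphorylation in Tsc2-/-, p53-/- MEFs after 24 h compound exposure, normalized to propidium iodide signal. Activity is expressed as % positive cells, thresholded with 7.5 nM rapamycin.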
p53null 39C kill = p53 null cell cytotoxicity, nonpermissive temperature; H1299 p53-null (neo) cells, 39C, ATPlite viability, 24 h; Potency, µM (top dose mostly 46.1 µM), actives largely listed as cytotoxic; 0.97% of 55,000 active; AID 904; note: nearly all actives have a fitted effect of over 50% in size
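Cells seeded at 600/well, 37C overnight. Compound added (up to 46 uM), plates shifted to 39C for 24 hr. ATPlite added, luminescence read after 20 min at room temperature.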
NLuc saturating = counter-screen for PMP22 expression modulators: NanoLuc inhibition, saturating substrate. shares compounds with PMP22 txn. Secreted NLuc enzyme (filtered S16 cell medium), Nano-Glo luminescence. Potency, µM (top dose mostly 57.5 µM), most hits filed as inhibitors. 4% of 690 active
NLuc Km counter = counter-screen for PMP22 expression modulators: NanoLuc inhibition at Km. Potency, µM (series often up to 57.5 µM), usual class: inhibitors. shares compounds with PMP22 txn. 5% of 690 active. secreted NLuc enzyme, coelenterazine luminescence, Km conditions. AID 1508639
FLuc counter = firefly luciferase enzyme inhibition artifact for PMP22 screen. shares compounds with PMP22 txn. purified P. pyralis FLuc, luminescence, 10 min. 690 tested, under 10 active. Potency, µM (series often up to 57.5 µM), most hits filed as inhibitors. AID 1508640
Target sequence (P08659 whole entry, looked up): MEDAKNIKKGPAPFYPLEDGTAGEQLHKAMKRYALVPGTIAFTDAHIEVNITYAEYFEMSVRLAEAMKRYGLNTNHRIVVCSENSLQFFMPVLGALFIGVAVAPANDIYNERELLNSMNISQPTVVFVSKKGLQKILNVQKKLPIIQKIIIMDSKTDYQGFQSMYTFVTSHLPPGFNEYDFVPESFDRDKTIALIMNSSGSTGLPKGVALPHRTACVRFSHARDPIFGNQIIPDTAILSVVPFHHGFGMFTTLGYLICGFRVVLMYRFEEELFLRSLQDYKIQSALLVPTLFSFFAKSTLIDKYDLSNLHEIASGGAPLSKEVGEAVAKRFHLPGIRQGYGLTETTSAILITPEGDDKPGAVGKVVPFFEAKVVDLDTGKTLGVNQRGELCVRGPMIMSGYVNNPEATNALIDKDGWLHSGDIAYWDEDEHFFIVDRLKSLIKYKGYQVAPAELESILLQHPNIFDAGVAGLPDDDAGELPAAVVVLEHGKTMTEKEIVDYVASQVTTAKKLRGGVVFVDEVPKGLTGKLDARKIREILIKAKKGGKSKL
S16 F2sN tox cnf = S16 Schwann cell cytotoxicity, confirmatory | shares compounds with PMP22 txn | S16 Schwann cells viability, CellTiter-Glo ATP luminescence, 24 h | Potency, µM (highest dose often 57.5 µM), most hits filed as cytotoxic | 7% of 690 active
PMP22 txn conf = confirmation of modulators of PMP22 gene transcription in S16 cells | Potency, µM (doses to about 57.5 µM), hits mostly inhibitors | AID 1508646 | S16 Schwann cells Pmp22-F2sN, dual luciferase, 24 h | 22% of 690 active | shares compounds with PMP22 txn; active = clear falling dose curves in both reporters; inconclusive = both reporters move, but less clearly or upward; inactive = either reporter flat; the % is the FLuc reporter signal
PMP22 HiBiT cnf = confirmation of modulators of rat PMP22 protein expression; Potency, µM (series often up to 27.9 µM), most hits filed as inhibitors; 95 tested, under 10 active; AID 1508647; S16 Schwann cells Pmp22-HiBiT, luminescence, 48 h; shares compounds with PMP22 txn
Target sequence (P25094 whole entry, looked up): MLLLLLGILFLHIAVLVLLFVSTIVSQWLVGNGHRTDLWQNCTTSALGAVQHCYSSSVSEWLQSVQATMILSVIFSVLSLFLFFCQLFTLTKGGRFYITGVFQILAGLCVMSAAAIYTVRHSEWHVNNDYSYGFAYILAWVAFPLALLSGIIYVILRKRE
Large screens that a line does not name were inactive (follow-up assays come after a bar, where shown). Unless noted, calls come from the whole dose curve; as a rule, active = well fitted curve in the direction sought with a large enough effect; inconclusive = small, poorly fitted or top-dose-only effect, or another doubt; inactive = no such curve, though single readings can be large; an effect the other way counts as inactive or inconclusive.

CCCCNc1oc(-c2ccc(COc3ccccc3C)o2)nc1C#N	pS6 MEF inh inconclusive, p53null 39C kill inconclusive
CC(=O)OCC#CCSc1nnc(-c2cccc(Br)c2)o1	PMP22 txn 9.2µM | NLuc saturating inconclusive | NLuc Km counter inconclusive | FLuc counter inactive | S16 F2sN tox cnf inconclusive | PMP22 txn conf inconclusive
CCn1ccc2c(OCC(=O)Nc3ccccc3C)cccc2c1=O	PMP22 txn inconclusive
Oc1cc(-c2nc(-c3ccccc3)[nH]c2-c2ccncc2)ccc1Cl	none (no result: p53null 32C tox, S16 viability, PMP22 txn, pS6 MEF inh, p53null 39C kill)
CCc1ccc(S(=O)(=O)c2nnn3c2nc(N(CC)Cc2ccccc2)c2cc(Cl)ccc23)cc1	PMP22 txn 6.7µM | NLuc saturating inactive | NLuc Km counter inactive | FLuc counter inactive | S16 F2sN tox cnf inactive | PMP22 txn conf inactive
CCc1cccc(C)c1NC(=O)c1nc2ccccc2nc1N1CCCCC1	PMP22 txn inconclusive | NLuc saturating inactive | NLuc Km counter inconclusive | FLuc counter inactive | S16 F2sN tox cnf inactive | PMP22 txn conf inactive
COC(=O)c1c(-c2ccc(Cl)cc2)noc1N1CCN(c2cccc(C(F)(F)F)c2)CC1	S16 viability inconclusive, OvCa metastasis inconclusive, PMP22 txn 5.4µM, pS6 MEF inh inconclusive | NLuc saturating inactive | NLuc Km counter inactive | FLuc counter inactive | S16 F2sN tox cnf inconclusive | PMP22 txn conf 16µM | PMP22 HiBiT cnf inactive
CC(=O)c1ccc(NC(=O)CSC2=Nc3ccccc3N=C(c3ccc(F)cc3)C2)cc1	S16 viability inconclusive, PMP22 txn 15µM | NLuc saturating inconclusive | NLuc Km counter inconclusive | FLuc counter inactive | S16 F2sN tox cnf inactive | PMP22 txn conf inconclusive
COc1ccc(CNC(=O)CCc2c(C)nn(-c3ccc(N4CCCCC4)nn3)c2C)cc1	none (no result: S16 viability, PMP22 txn)
O=C(COc1ccccc1)Nc1ccc2nc(SCC(=O)N3CCc4ccccc43)sc2c1	PMP22 txn inconclusive
Cc1cc2c(n1-c1ccc(C(=O)NCCc3ccc(Cl)cc3)cc1)CCCC2	PMP22 txn inconclusive
CCOc1ccc(C(=O)Nc2ccc3nc(SCc4ccccc4)sc3c2)cc1	PMP22 txn 8.9µM | NLuc saturating inactive | NLuc Km counter inactive | FLuc counter inactive | S16 F2sN tox cnf inconclusive | PMP22 txn conf 18µM
Cc1cccc(C)c1Nc1c(-c2ccsc2)nc2ccc(Cl)cn12	none
Cc1cccc2c1N(CCOc1ccc(C(C)(C)C)cc1)C(=O)C2=O	none (no result: S16 viability, OvCa metastasis, PMP22 txn, pS6 MEF inh, p53null 39C kill)
Cc1ccc(CN2c3ccccc3-c3nc(SCC(=O)NCCc4ccccc4)ncc3S2(=O)=O)cc1	none
CCC1=C(c2ccc(C)cc2)S(=O)(=O)N=C1N1CCC(C(=O)NCCc2ccc(Cl)cc2)CC1	S16 viability inconclusive, PMP22 txn inconclusive
Cc1cc(F)ccc1NC(=O)C1CCCN(c2nnc(-n3c(C)ccc3C)s2)C1 (stereo not given)	PMP22 txn inconclusive
Cc1ccccc1CNC(=O)C1CCCN(c2nnc(-n3c(C)ccc3C)s2)C1 (stereo not given)	S16 viability inconclusive, PMP22 txn 16µM | NLuc saturating inactive | NLuc Km counter inconclusive | FLuc counter inactive | S16 F2sN tox cnf inactive | PMP22 txn conf inactive
CCOc1ccc(CN(C(=O)c2cc(=O)c3cc(Cl)ccc3o2)C2CCS(=O)(=O)C2)cc1 (stereo not given)	none
CCc1ccc(NC(=O)c2ccc3c(c2)c(C)c(C)n3Cc2ccccc2)cc1	PMP22 txn inconclusive | NLuc saturating inactive | NLuc Km counter inactive | FLuc counter inconclusive | S16 F2sN tox cnf inactive | PMP22 txn conf inconclusive
CCCn1c(=O)c2[nH]c(-c3cnn(Cc4cccc(C(F)(F)F)c4)c3)nc2n(CC)c1=O	none (no result: p53null 32C tox, S16 viability, PMP22 txn, pS6 MEF inh, p53null 39C kill)
CCC(=O)Oc1ccc(/C=C(\C#N)c2nc3ccccc3[nH]2)cc1OC	PMP22 txn inconclusive, p53null 39C kill inconclusive
Cc1ccc(C)c(NC(=O)Cn2c(=O)n(Cc3ccccc3)c(=O)c3oc4ccccc4c32)c1	PMP22 txn 19µM | NLuc saturating inactive | NLuc Km counter inactive | FLuc counter inactive | S16 F2sN tox cnf inconclusive | PMP22 txn conf inconclusive | PMP22 HiBiT cnf inconclusive
CCc1c(C)sc2c1CCN(Cc1ccc(C#N)cc1)C2c1ccccc1 (stereo not given)	S16 viability inconclusive, PMP22 txn inconclusive
Cc1ccc(C)c(N2CCN(CCCNC(=O)Cn3c(-c4cccs4)cc4ccccc43)CC2)c1	p53null 32C tox inconclusive, S16 viability inconclusive, OvCa metastasis inconclusive, PMP22 txn 13µM, pS6 MEF inh inconclusive, p53null 39C kill inconclusive | NLuc saturating inactive | NLuc Km counter inactive | FLuc counter inactive | S16 F2sN tox cnf inconclusive | PMP22 txn conf inconclusive | PMP22 HiBiT cnf inactive
Cn1nnnc1SCCNCc1cc(Br)ccc1OCc1ccccc1Cl	S16 viability inconclusive, PMP22 txn 16µM | NLuc saturating inconclusive | NLuc Km counter inconclusive | FLuc counter inactive | S16 F2sN tox cnf inactive | PMP22 txn conf inconclusive
O=C(COc1ccc(F)cc1)Nc1ccc2nc(SCC(=O)N3CCc4ccccc43)sc2c1	PMP22 txn 3µM | NLuc saturating inconclusive | NLuc Km counter inactive | FLuc counter inactive | S16 F2sN tox cnf inactive | PMP22 txn conf inconclusive
